A selection: hits, their analogues and other compounds. The true share with any hit is near 18%.
DT40 TDP1 no CPT – qHTS for Inhibitors of human tyrosyl-DNA phosphodiesterase 1 (TDP1): qHTS in cells in absence of CPT; DT40 Tdp1-/- hTDP1 cells, no CPT, ATP luminescence, 48 h; Potency, µM (titrated, usually from 46.2 µM), usual class: inhibitors; 420,000 compounds, 15% hits; AID 686978, 2013; note: nearly all actives have a fitted effect of over 55% in size
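Chicken DT40 Tdp1-/- cells stably complemented with human TDP1 were seeded at 400 cells/well with DMSO in place of 20 nM camptothecin. After compound pinning, cells grew at least 48 hr at 37 °C; viability read by CellTiter-Glo luminescence.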
DT40 TDP1 CPT – qHTS for Inhibitors of human tyrosyl-DNA phosphodiesterase 1 (TDP1): qHTS in cells in presence of CPT. chicken DT40 Tdp1-/-;hTDP1 cells + 20 nM CPT, ATP luminescence, 48 h. Potency, µM (top dose mostly 46.2 µM), actives largely listed as inhibitors. 420,000 compounds, 12% hits. AID 686979, 2013; note: nearly all actives have a fitted effect of over 55% in size
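Chicken DT40 Tdp1-/- cells complemented with human TDP1, 400 cells/well, exposed to compounds plus 20 nM camptothecin for at least 48 h at 37 C; viability read as ATP content by CellTiter-Glo luminescence.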
IL1B secr inh – qHTS for Inhibitors of Inflammasome Signaling: IL-1-beta AlphaLISA Primary Screen. THP-1 LPS/ATP IL-1B secretion, AlphaLISA, 16 h; stronger effect = lower value. activity change, % at 57.5 µM. 360,000 compounds, 4.7% hits. AID 743279, 2014; in the data active = activity change below about -50%; inconclusive = mostly about -30% to -49%
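THP-1 cells pretreated 1 hr with compounds (up to 57.5 uM final), then stimulated with LPS (250 ng/mL final) plus ATP (1.25 mM final); secreted IL-1B measured by AlphaLISA after 16 hr, decreased signal indicating inhibition.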
TDP1 inh – qHTS Assay for Inhibitors of Tyrosyl-DNA Phosphodiesterase (TDP1) | recombinant TDP1, AlphaScreen DNA substrate cleavage | Potency, µM (series often up to 130 µM), most hits filed as inhibitors | Tyrosyl-DNA phosphodiesterase 1 (Homo sapiens), Q9NUW8 | 350,000 compounds, 0.28% hits; note: nearly all actives have a fitted effect of over 40% in size
Target sequence (Q9NUW8 whole entry, looked up): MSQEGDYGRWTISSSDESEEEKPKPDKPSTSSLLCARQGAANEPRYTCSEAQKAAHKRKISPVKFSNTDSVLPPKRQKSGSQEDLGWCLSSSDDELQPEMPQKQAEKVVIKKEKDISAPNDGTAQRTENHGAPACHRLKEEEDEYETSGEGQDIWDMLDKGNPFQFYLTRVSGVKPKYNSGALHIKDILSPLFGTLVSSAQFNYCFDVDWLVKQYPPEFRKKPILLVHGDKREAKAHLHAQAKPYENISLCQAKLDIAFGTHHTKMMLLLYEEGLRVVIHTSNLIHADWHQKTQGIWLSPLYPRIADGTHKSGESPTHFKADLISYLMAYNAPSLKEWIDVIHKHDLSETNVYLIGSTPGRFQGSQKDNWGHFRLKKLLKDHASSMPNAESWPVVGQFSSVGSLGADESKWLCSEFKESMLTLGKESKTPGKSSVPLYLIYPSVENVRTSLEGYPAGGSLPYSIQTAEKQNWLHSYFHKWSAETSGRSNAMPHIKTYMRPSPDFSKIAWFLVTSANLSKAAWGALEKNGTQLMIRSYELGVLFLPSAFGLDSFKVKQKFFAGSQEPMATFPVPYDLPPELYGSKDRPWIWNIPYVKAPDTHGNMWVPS
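Signal: AlphaScreen proximity between streptavidin donor and anti-FITC acceptor beads on intact substrate. Reaction: Tdp1 1 nM, substrate 15 nM final, 5 min RT after 15 min compound preincubation.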
HepG2 viability – qHTS for Inhibitors of TGF-b: Cytotox Counterscreen. Potency, µM (highest dose often 46.1 µM), actives largely listed as cytotoxic. HepG2 CAGA-GFP viability, ATP luminescence, 18 h. 410,000 compounds, 0.76% hits
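CellTiter-Glo luminescence gave cytotoxicity after 18 hours at 37 degrees C. The cells were HepG2 CAGA-GFP in 1% FBS DMEM, stimulated with 500 pg/mL TGF-beta after compound addition. %Activity was normalised to no-cell wells (complete cell-killing) and DMSO (no toxicity), and curves were fitted and classified.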
TGFb inhibitor – qHTS for Inhibitors of TGF-b | HepG2 CAGA-GFP TGF-b/SMAD3 reporter, GFP fluorescence, 18 h; TGF-beta stimulated, 500 pg/mL final | AID 588855, 2011 | Potency, µM (titrated, usually from 46.1 µM), actives largely listed as inhibitors | 410,000 compounds, 1.2% hits; note: nearly all actives have a fitted effect of over 65% in size
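HEPG2 CAGA-GFP cells (1000/well, DMEM with 1% FBS) were pre-incubated 2 h at 37 degrees C, given compound by pin tool, then stimulated with TGF-beta at 500 pg/mL final for 18 h before per-cell GFP fluorescence imaging.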
Of the large screens only hits and unclear results are named; the others gave an inactive call. Unless noted, calls come from the whole dose curve; as a rule, active = well fitted curve in the direction sought with a large enough effect; inconclusive = small, poorly fitted or top-dose-only effect, or another doubt; inactive = no such curve, though single readings can be large; an effect the other way counts as inactive or inconclusive.

CC(=O)Nc1cc(C(F)(F)F)ccc1N1CCOCC1	none
CC(=O)NC1=NN(C(C)=O)C(c2ccc(F)cc2)S1 (stereo unspecified)	DT40 TDP1 CPT 2.6µM
COc1cc2cc(C(=O)N/N=C/c3ccccc3Cl)[nH]c2cc1OC	DT40 TDP1 no CPT 23.1µM, DT40 TDP1 CPT inconclusive, IL1B secr inh -57.8 (no result: TDP1 inh)
O=C(NCCCN1CCCCCC1)C(c1ccccc1)C1CCCCC1 (stereo unspecified)	DT40 TDP1 no CPT 16µM, DT40 TDP1 CPT inconclusive, TDP1 inh inconclusive (no result: IL1B secr inh, HepG2 viability, TGFb inhibitor)
COc1ccc(C2=NOC(Cn3nc(C(=O)NCc4cccc(C(F)(F)F)c4)cc3-c3ccccc3)C2)cc1 (stereo unspecified)	DT40 TDP1 no CPT inconclusive, DT40 TDP1 CPT 18µM
COc1cc(NC(=O)Cn2ncc3c(=O)oc4ccccc4c32)cc(OC)c1OC	none (no result: IL1B secr inh)
CCOC(=O)c1cnc2c(C)cccc2c1NCCc1ccc(OC)c(OC)c1	DT40 TDP1 no CPT 23µM, DT40 TDP1 CPT 16µM
CCOC(=O)C1(CCOc2ccccc2)CCN(Cc2ccc(OCC)c(CO)c2)CC1	DT40 TDP1 no CPT 18µM, DT40 TDP1 CPT 15µM (no result: TDP1 inh)
CSCC[C@H](NC(=O)[C@H](CC(C)C)NC(=O)CNC(=O)[C@H](Cc1ccc(O)cc1)NC(=O)[C@H](Cc1ccccc1)NC(=O)[C@H](CCC(N)=O)NC(=O)[C@H](CCC(N)=O)NC(=O)[C@@H]1CCCN1C(=O)[C@H](CCCCN)NC(=O)[C@@H]1CCCN1C(=O)[C@@H](N)CCCN=C(N)N)C(N)=O	none (no result: DT40 TDP1 no CPT, DT40 TDP1 CPT, IL1B secr inh, HepG2 viability, TGFb inhibitor)
CCn1nnc(NC(=O)c2ccc([N+](=O)[O-])o2)n1	DT40 TDP1 no CPT inconclusive, DT40 TDP1 CPT inconclusive, IL1B secr inh -78, TGFb inhibitor inconclusive
CNS(=O)(=O)c1ccc(CNC[C@H]2O[C@@H](n3ccc(N)nc3=O)[C@H](O)[C@@H]2O)cc1	none (no result: TDP1 inh)
COc1cc(OC)cc(C(=O)N2CCC(c3ccncc3)CC2)c1	none (no result: IL1B secr inh)
CN(C)/C=N/c1ncc(C(=O)c2ccccc2)s1	none
Nc1ccc(Cl)c[n+]1Cc1cccc2cccnc12	DT40 TDP1 no CPT inconclusive
O=C1CCC/C(=N/NC(=O)C2CCN(S(=O)(=O)c3cccs3)CC2)C1	none
CC(C)Oc1ccc(/C=C/C(=O)NCC2COc3ccccc3O2)cc1 (stereo unspecified)	DT40 TDP1 no CPT inconclusive, IL1B secr inh -72
O=C(NCCN1CCCC1)c1ccc(Cn2c(=S)[nH]c3cc4c(cc3c2=O)OCO4)cc1	DT40 TDP1 no CPT 23µM
CCN(CCO)c1ccc(Nc2cc(-c3ccc(-c4ccccc4)cc3)ncn2)cc1	DT40 TDP1 no CPT 15µM, DT40 TDP1 CPT 18µM, TGFb inhibitor inconclusive (no result: TDP1 inh)
COc1ccc(NC(=O)c2oc3ccccc3c2NC(=O)C2CCCO2)cc1OC (stereo unspecified)	DT40 TDP1 no CPT 18µM, DT40 TDP1 CPT inconclusive
CSC1=C(C#N)C(c2ccccc2Cl)C2=C(N1)c1ccccc1C2=O (stereo unspecified)	DT40 TDP1 no CPT 18µM, DT40 TDP1 CPT 23µM, IL1B secr inh -98
COc1ccccc1NS(=O)(=O)c1cc(NC(=O)C(C)C)ccc1N1CCCCC1	DT40 TDP1 no CPT inconclusive, DT40 TDP1 CPT inconclusive
OC(COc1ccccc1)CN(Cc1ccccc1)CC(O)COc1ccccc1 (stereo unspecified)	DT40 TDP1 no CPT 20.6µM, DT40 TDP1 CPT 16.4µM, IL1B secr inh -52.7, TGFb inhibitor inconclusive
O=C(NCc1ccccc1)c1ccc2c(=O)n(CCCN3CCCC3=O)c(=S)[nH]c2c1	none
